Experimental data reported in PubChem BioAssay (EPA / NIEHS).
Records with an inconclusive call do not appear. The source made the active and inactive calls. The calls were made as follows, unless noted: active = hit-call score of the fitted dose curve at least 0.9, where 1 is the maximum; inactive = score below 0.9.

What was measured:
[1] = read-out: Interleukin-1 alpha (IL1a), IL1A (gene 3552); assay: BSK_LPS_IL1a: BioMAP Diversity Plus: LPS Assay for Interleukin-1 alpha (IL1a) Biomarker Activity (AID 2283080); settings: primary human HUVEC with PBMC; actives raise or lower the signal
How it was run: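 Human umbilical vein endothelial cells co-cultured with PBMC and stimulated with LPS; IL-1a measured by ELISA 24 h after dosing. Bidirectional fitting against DMSO; cytotoxicity checked by SRB staining in parallel cultures.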

[2] = read-out: Monocyte Chemoattractant Protein-1 (MCP1), CCL2 (gene 6347); assay: BSK_LPS_MCP1: BioMAP Diversity Plus: LPS Assay for Monocyte Chemoattractant Protein-1 (MCP1) Biomarker Activity (AID 2283081); settings: primary human HUVEC with PBMC; actives raise or lower the signal;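 as to AC50: secreted MCP-1 protein quantified by ELISA in culture supernatant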
How it was run: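 Human umbilical vein endothelial cells co-cultured with PBMC, LPS-stimulated; secreted MCP-1 measured by ELISA 24 h after compound addition. Bidirectional curve fitting against DMSO baseline; SRB total-protein staining in parallel cultures for cytotoxicity.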

[3] = BSK_LPS_PGE2: BioMAP Diversity Plus: LPS Assay for Prostaglandin E2 (PGE2) Biomarker Activity (AID 2283082); settings: primary human HUVEC with PBMC; actives raise or lower the signal;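 as to AC50: secreted prostaglandin E2 measured by ELISA in LPS-stimulated co-culture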
How it was run: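 HUVEC plus PBMC co-culture stimulated with LPS; secreted PGE2 quantified by ELISA 24 h after chemical dosing. Activity fitted bidirectionally against DMSO as negative control and baseline; parallel SRB total-protein staining served as cytotoxicity check.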

[4] = read-out: Macrophage colony-stimulating factor (MCSF), CSF1 (gene 1435); assay: BSK_LPS_MCSF: BioMAP Diversity Plus: LPS Assay for Macrophage colony-stimulating factor (MCSF) Biomarker Activity (AID 2283083); settings: primary human HUVEC with PBMC; actives raise or lower the signal
How it was run: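 HUVEC–PBMC co-culture, M-CSF measured by ELISA 24 h after chemical dosing. Fitted in both directions relative to DMSO as negative control; overt cytotoxicity assessed by SRB total-protein staining in parallel cultures.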

[5] = read-out: Tissue Factor, F3 (gene 2152); assay: BSK_LPS_TissueFactor: BioMAP Diversity Plus: LPS Assay for Tissue Factor Biomarker Activity (AID 2283084); settings: primary human HUVEC with PBMC; actives raise or lower the signal
How it was run: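 Human umbilical vein endothelial cells co-cultured with PBMC were dosed with compound. Cell-surface CD142 was measured by ELISA 24 h later. Activity was fitted bidirectionally against DMSO, with SRB total-protein staining in parallel cultures for cytotoxicity.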

[6] = read-out: Tumor necrosis factor (Homo sapiens) (UniProt P01375); assay: BSK_LPS_TNFa: BioMAP Diversity Plus: LPS Assay for Tumour Necrosis Factor alpha (TNFa) Biomarker Activity (AID 2283085); settings: primary human HUVEC with PBMC; actives raise or lower the signal
How it was run: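 Human umbilical vein endothelial cells co-cultured with PBMC were exposed to test chemical and TNFa measured by ELISA 24 h after dosing. Bidirectional curve fitting was done relative to DMSO as negative control and baseline.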

[7] = read-out: Vascular cell adhesion molecule 1 (VCAM1), VCAM1 (gene 7412); assay: BSK_LPS_VCAM1: BioMAP Diversity Plus: LPS Assay for Vascular cell adhesion molecule 1 (VCAM1) Biomarker Activity (AID 2283086); settings: primary human HUVEC with PBMC; actives raise or lower the signal
How it was run: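 Human umbilical vein endothelial cells co-cultured with peripheral blood mononuclear cells under LPS stimulation were exposed to test chemical for 24 h. VCAM-1 levels were then measured by ELISA, with bidirectional curve fitting relative to DMSO as negative control and baseline.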

[8] = read-out: CD38, CD38 (gene 952); assay: BSK_SAg_CD38: BioMAP Diversity Plus: SAg Assay for CD38 Biomarker Activity (AID 2283087); settings: primary human HUVEC with PBMC; actives raise or lower the signal
How it was run: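 Fluorescence ELISA of cell-surface CD38 served as the read-out, with either increase or decrease fitted against DMSO controls. Cells were a human umbilical vein endothelium plus PBMC co-culture under SEB/TSST-1 stimulation, measured 24 h after dosing.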

[9] = read-out: CD40, CD40 (gene 958); assay: BSK_SAg_CD40: BioMAP Diversity Plus: SAg Assay for CD40 Biomarker Activity (AID 2283088); settings: primary human HUVEC with PBMC; actives raise or lower the signal
How it was run: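 HUVEC plus PBMC co-culture, superantigen-activated, with CD40 read by ELISA 24 h after dosing. Curves fitted in both directions against DMSO. Overt cytotoxicity checked by parallel SRB total-protein staining.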

[10] = read-out: CD69, CD69 (gene 969); assay: BSK_SAg_CD69: BioMAP Diversity Plus: SAg Assay for CD69 Biomarker Activity (AID 2283089); settings: primary human HUVEC with PBMC; actives raise or lower the signal;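 as to AC50: cell surface CD69 protein quantified by ELISA with fluorescence detection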
How it was run: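 ELISA, fluorescence read-out: CD69 on human umbilical vein endothelial cell + PBMC co-culture, 24 h post-dosing. Gain or loss of signal fitted bidirectionally against DMSO baseline.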

[11] = read-out: Monocyte Chemoattractant Protein-1 (MCP1), CCL2 (gene 6347); assay: BSK_SAg_MCP1: BioMAP Diversity Plus: SAg Assay for Monocyte Chemoattractant Protein-1 (MCP1) Biomarker Activity (AID 2283090); settings: primary human HUVEC with PBMC; actives raise or lower the signal
How it was run: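 MCP-1 levels in the endothelial–PBMC SAg co-culture were quantified by ELISA at 24 h post-dosing; both increases and decreases versus DMSO scored. Cytotoxicity monitored by SRB total protein in parallel cultures.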

[12] = read-out: E-selectin (Homo sapiens) (UniProt P16581); assay: BSK_SAg_Eselectin: BioMAP Diversity Plus: SAg Assay for Eselectin Biomarker Activity (AID 2283091); settings: primary human HUVEC with PBMC; actives raise or lower the signal
How it was run: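 Human umbilical vein endothelial cells co-cultured with peripheral blood mononuclear cells, SAg system. E-selectin is measured by ELISA 24 h after dosing and fitted bidirectionally against DMSO. Cytotoxicity is checked by SRB staining of parallel cultures.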

[13] = BSK_SAg_PBMCCytotoxicity: PBMC Cytotoxicity Assessment in the BioMAP Diversity Plus: SAg Assay (AID 2283093); settings: primary human HUVEC with PBMC;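 also: PBMC viability measured as Alamar Blue reduction fluorescence at 546/580 nm; fitted both ways against DMSO so a hit may be loss or gain of signal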;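 as to AC50: PBMC superantigen activated with SEB plus TSST-1 one hour after compound addition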
How it was run: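 Human umbilical vein endothelial cells co-cultured with PBMC; PBMC (75,000/well) pre-treated with compound 1 h, then activated with SEB and TSST-1 (20 ng/mL final each) for 90 h. Alamar Blue added 6 h, fluorescence 546/580 nm; bidirectional fit versus DMSO.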

[14] = read-out: Interleukin-8 (IL8), CXCL8 (gene 3576); assay: BSK_SAg_IL8: BioMAP Diversity Plus: SAg Assay for Interleukin-8 (IL8) Biomarker Activity (AID 2283094); settings: primary human HUVEC with PBMC; actives raise or lower the signal
How it was run: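 Human umbilical vein endothelial cells co-cultured with peripheral blood mononuclear cells; IL-8 measured by ELISA 24 h after chemical dosing. Bidirectional concentration-response fitting used DMSO as negative control and activity baseline.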

[15] = BSK_SAg_Proliferation: Cell Proliferation Assessment in the BioMAP Diversity Plus: SAg Assay (AID 2283095); settings: primary human HUVEC with PBMC;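 also: relative cell number as total protein by SRB absorbance in sub-confluent culture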
How it was run: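 Human umbilical vein endothelial cells co-cultured with peripheral blood mononuclear cells; total protein measured by sulforhodamine B staining (0.1% SRB after 10% TCA fixation), absorbance at 560 nm, at 96 h. Bidirectional fit against DMSO baseline.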

[16] = BSK_SAg_SRB: Viability Assessment in the BioMAP Diversity Plus: SAg Assay (AID 2283096); settings: primary human HUVEC with PBMC;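 also: cells read one day after compound addition; hits may be either gain or loss of signal compared with DMSO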
How it was run: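 Endothelial/PBMC primary human co-culture; compound 24 h; fix 10% TCA, stain 0.1% SRB, A560; protein content as cytotoxicity proxy; bidirectional curve fit, DMSO = baseline.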

[17] = molecular target: human CYP2C9, CYP2C9 (gene 1559) (UniProt P11712); assay: NVS_ADME_hCYP2C9: NovaScreen (NVS) CYP450-related Enzyme Activity (ADME) Assay for human CYP2C9 (AID 2283108; active = hit-call score of the fitted dose curve at least 0.9, where 1 is the maximum)
How it was run: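 Cell-free assay of recombinant human CYP2C9 produced in Sf9 cells, with enzyme activity read by fluorescence intensity 0.75 h after compound addition. Loss of signal versus an acetonitrile negative control indicates inhibition. Primary screen used 10 uM in duplicate; actives were retested in concentration series.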

[18] = molecular target: Cytochrome P450 2C19 (Homo sapiens) (UniProt P33261); assay: NVS_ADME_hCYP2C19: NovaScreen (NVS) CYP450-related Enzyme Activity (ADME) Assay for human CYP2C19 (AID 2283113; active = hit-call score of the fitted dose curve at least 0.9, where 1 is the maximum;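 also: potency for inhibition seen as loss of fluorescent signal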)
How it was run: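 Cell-free recombinant human CYP2C19 from insect cells, fluorescent substrate; activity read by fluorescence intensity 1 h after dosing. Primary screen in duplicate at 10 uM; actives retested in concentration series. Signal loss versus acetonitrile negative control.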

Measured: AC50

Chain of E-selectin (Homo sapiens) (P16581 whole entry, looked up): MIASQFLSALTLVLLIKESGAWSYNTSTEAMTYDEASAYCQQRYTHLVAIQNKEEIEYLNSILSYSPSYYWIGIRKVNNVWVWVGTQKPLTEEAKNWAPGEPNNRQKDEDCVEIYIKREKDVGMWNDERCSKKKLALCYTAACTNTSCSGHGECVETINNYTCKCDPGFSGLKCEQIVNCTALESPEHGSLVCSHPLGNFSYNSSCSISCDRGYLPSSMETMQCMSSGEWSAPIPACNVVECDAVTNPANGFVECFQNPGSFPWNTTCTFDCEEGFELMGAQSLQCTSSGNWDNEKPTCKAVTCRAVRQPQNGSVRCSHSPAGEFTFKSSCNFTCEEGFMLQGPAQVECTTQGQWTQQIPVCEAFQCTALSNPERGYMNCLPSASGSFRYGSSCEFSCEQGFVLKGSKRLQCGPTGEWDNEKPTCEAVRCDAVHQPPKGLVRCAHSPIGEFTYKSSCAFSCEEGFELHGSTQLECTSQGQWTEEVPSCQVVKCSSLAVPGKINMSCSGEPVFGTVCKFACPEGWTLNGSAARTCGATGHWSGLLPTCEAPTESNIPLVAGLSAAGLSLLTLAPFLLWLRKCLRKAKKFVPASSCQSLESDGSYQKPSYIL
Chain of Tumor necrosis factor (Homo sapiens) (P01375 whole entry, looked up): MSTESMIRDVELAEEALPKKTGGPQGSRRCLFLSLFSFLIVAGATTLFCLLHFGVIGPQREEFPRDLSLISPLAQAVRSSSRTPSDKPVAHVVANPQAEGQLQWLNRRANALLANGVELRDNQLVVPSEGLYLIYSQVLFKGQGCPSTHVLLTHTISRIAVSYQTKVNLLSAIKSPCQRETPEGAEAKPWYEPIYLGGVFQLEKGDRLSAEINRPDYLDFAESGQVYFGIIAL
Chain of human CYP2C9, CYP2C9 (gene 1559) (P11712 whole entry, looked up): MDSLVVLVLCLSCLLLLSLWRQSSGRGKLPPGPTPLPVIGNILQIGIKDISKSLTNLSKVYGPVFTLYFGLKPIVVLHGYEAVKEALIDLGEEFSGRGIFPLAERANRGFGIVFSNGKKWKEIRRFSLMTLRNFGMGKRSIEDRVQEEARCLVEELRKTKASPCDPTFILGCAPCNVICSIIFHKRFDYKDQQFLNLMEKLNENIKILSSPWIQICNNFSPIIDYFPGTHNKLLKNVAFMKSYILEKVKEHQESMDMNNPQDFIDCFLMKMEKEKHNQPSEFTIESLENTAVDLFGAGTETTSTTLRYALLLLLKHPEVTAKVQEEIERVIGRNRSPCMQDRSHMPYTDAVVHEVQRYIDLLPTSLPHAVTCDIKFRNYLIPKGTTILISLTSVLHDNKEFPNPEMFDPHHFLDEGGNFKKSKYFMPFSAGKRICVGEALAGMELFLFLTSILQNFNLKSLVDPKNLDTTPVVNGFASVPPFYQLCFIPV

C=CCOc1c(Br)cc(Br)cc1Br
active: [2] 0.054 µM
not listed: [17] | [18]
inactive: all other assays above

C=CC(=O)OCC(Br)CBr (centres undefined)
inactive: [3]
active: [1] 18.3 µM | [2] 30 µM | [4] 20 µM | [5] 16.7 µM | [6] 11 µM | [7] 10.9 µM | [8] 15.3 µM | [9] 11.7 µM | [10] 10.2 µM | [11] 24.8 µM | [12] 8.13 µM | [13] 6.05 µM | [14] 6.6 µM | [15] 1.66 µM | [16] 34.1 µM

CC(C)(c1cc(Br)c(OCCO)c(Br)c1)c1cc(Br)c(OCCO)c(Br)c1
active: [3] 0.121 µM | [7] 16.2 µM | [8] 5.1 µM | [9] 13.3 µM | [10] 2.31 µM | [12] 1.44 µM | [15] 0.479 µM | [17] 0.879 µM | [18] 1.8 µM
inactive: [1] | [2] | [4] | [5] | [6] | [11] | [13] | [14] | [16]

O=C1CCCN1CCO
not listed: [17] | [18]
inactive: all other assays above

C/C=C\C/C=C/CCCCCCCCOC(C)=O
inactive: [11] | [14] | [16]
active: [1] 35.1 µM | [2] 30.5 µM | [3] 35.5 µM | [4] 24.7 µM | [5] 30.4 µM | [6] 32.4 µM | [7] 26.2 µM | [8] 32.1 µM | [9] 20 µM | [10] 20 µM | [12] 29.5 µM | [13] 24.3 µM | [15] 26.7 µM | [17] 3.9 µM | [18] 0.065 µM
